42 sequences from article PMC7819943, “Rice protein-binding microarrays: a tool to detect cis-acting elements near promoter regions in rice” can be followed below.

Over roughly 39,000 sequences, “fluorescence intensity (a.u.)” has its median near 4,300; the highest 2% begin near 39,000. Many of the other results were omitted from the sample, so the highest values are more common in it than they were.

This assay concerns the target T1, OsSMF1 (Oryza sativa, UniProt Q6ZLB0 1-436).
T1 sequence: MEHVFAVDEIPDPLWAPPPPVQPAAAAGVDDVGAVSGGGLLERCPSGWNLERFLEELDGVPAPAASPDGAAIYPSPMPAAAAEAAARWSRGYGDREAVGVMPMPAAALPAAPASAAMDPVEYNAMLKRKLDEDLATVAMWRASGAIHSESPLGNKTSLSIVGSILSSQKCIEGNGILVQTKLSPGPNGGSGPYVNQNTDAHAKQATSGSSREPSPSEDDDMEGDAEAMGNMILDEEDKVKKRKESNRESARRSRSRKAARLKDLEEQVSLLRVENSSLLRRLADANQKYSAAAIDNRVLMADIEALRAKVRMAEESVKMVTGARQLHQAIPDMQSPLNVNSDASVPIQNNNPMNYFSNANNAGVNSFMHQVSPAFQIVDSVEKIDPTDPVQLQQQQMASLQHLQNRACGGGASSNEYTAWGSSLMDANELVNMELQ
As to the kind of experiment: protein-binding microarray (RPBM); PBS, 2% BSA, 51.3 ng/ul salmon testes DNA, 50 uM zinc acetate, 200 nM TF, 25 C, 1 h; high values mean tight binding. To be noted: protein: recombinant; tags: N-terminal polyhistidine and DsRed monomer fusion (pET32a); chain copies: 2; label: CyDye5-dUTP incorporated in the synthesized complementary strand; 3' TTTTT single-stranded linker to array surface; dsDNA, one strand shown. The method in brief: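 The binding signal for each feature is its fluorescence intensity in arbitrary units. An Axon 4000B scanner was used to read a custom Agilent array that had been made double-stranded with Cy5-dUTP primer extension, blocked with 2% BSA, incubated at 25 °C for 1 h with 200 nM protein in PBS, 2% BSA, salmon testes DNA and 50 µM zinc acetate, and washed. The protein was an N-terminal polyhistidine–DsRed transcription factor fusion from E. coli BL21-CodonPlus, purified on Ni–NTA.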
“CCACACACCATTGCCGCATCATCCACCACCGCCTCCTCAGCGGAGTCACCTAGTGCAG”: the binding signal was 5210 fluorescence intensity (a.u.).

As to “ACTCTGCCGGCAGGCGTACGTGTGTCCCGGCATTTGGTCGCGGAGTCACCTAGTGCAG”, the binding signal is 4500 fluorescence intensity (a.u.).

In the case of “CTTGCCTCCGCCCATAAATACCACCCGCATTGGCGTTCAGCGGAGTCACCTAGTGCAG”, the binding signal is 50900 fluorescence intensity (a.u.).

Take “GTTCGCCGTGGATTTCTTTTCTTGCGTCAGTGATACTGATCGGAGTCACCTAGTGCAG”: the binding signal is 5040 fluorescence intensity (a.u.).

For the sequence “TTCTATTCTCCCAAAATTCCTATAGAACGAGATATTCCATCGGAGTCACCTAGTGCAG”, the binding signal is 22200 fluorescence intensity (a.u.).

For the sequence “TGGAGCTAGTCAAGTAGACAGATCATACTATTCCCCAATTCGGAGTCACCTAGTGCAG”, the binding signal is 4150 fluorescence intensity (a.u.).

As for “AACTATAGATCCAAGTGAGGAAGCTATATTCCCAAATTTTCGGAGTCACCTAGTGCAG”, the binding signal was 46000 fluorescence intensity (a.u.).

Take “GCTTGCCGACGCCGACGCCGCCGCCGCCACCGCCGTGGCGCGGAGTCACCTAGTGCAG”: the binding signal was 4150 fluorescence intensity (a.u.).

Turning to “CACCCGACTCAGATACCCGAATCCACGTCAGCCCAGAGCCCGGAGTCACCTAGTGCAG”, the binding signal was 14300 fluorescence intensity (a.u.).

For “CGATCTATCTTAGTTCATTCGCTGCAAATCCGACGCCTGACGGAGTCACCTAGTGCAG”, the binding signal is 3240 fluorescence intensity (a.u.).

Regarding “AGCAAAATCTACGCGATGACGCCACGTGACATGACATCGCCGGAGTCACCTAGTGCAG”, the binding signal was 5840 fluorescence intensity (a.u.).

“GTCTTCACAAATCCGATGACGCCACGTCATCTATCCGGCCCGGAGTCACCTAGTGCAG”: the binding signal was 46400 fluorescence intensity (a.u.).

Take “TCCAGATCAAATCCGACGGCCCAGGATACGCCACGTCACCCGGAGTCACCTAGTGCAG”: the binding signal is 46700 fluorescence intensity (a.u.).

On to “AATCATCCGCCCCAGGCCCCAGCCACGTCGTCCAGATCGCCGGAGTCACCTAGTGCAG”, for which the binding signal was 6410 fluorescence intensity (a.u.).

“GCTACATTTTCGTCGACGTACGTCAGTGACACATGAACTACGGAGTCACCTAGTGCAG”: the binding signal was 4800 fluorescence intensity (a.u.).

Take “TTCAGCCTGTCATCGTCAATTCGTCATCAGTTCATCGCTCCGGAGTCACCTAGTGCAG”: the binding signal is 5390 fluorescence intensity (a.u.).

On to “TTCGTGGCGGCTCCTCCTGTGCCATGGCCGCCGATGGTGACGGAGTCACCTAGTGCAG”, for which the binding signal was 3320 fluorescence intensity (a.u.).

Consider “AAGTCGTTCACTCGGCAACGTGTCATCCGGATAGACGTTGCGGAGTCACCTAGTGCAG”, for which the binding signal is 6700 fluorescence intensity (a.u.).

“CTCCTTGTCCACGTGGCGGCCTCCGATTCGCTGCCACCTCCGGAGTCACCTAGTGCAG”: the binding signal was 23900 fluorescence intensity (a.u.).

Regarding “CGTGTCCTAATCACCTTGCTTACGTGGCACTTGCCGATTCCGGAGTCACCTAGTGCAG”, the binding signal was 43900 fluorescence intensity (a.u.).

Regarding “ACGGCTTCCTTACGTGGCACACGTAAGCCGTTGCTTGCTTCGGAGTCACCTAGTGCAG”, the binding signal is 35100 fluorescence intensity (a.u.).

For “CCAGTTAGGCCCACGAGTAGGTGGAACGACCACCTCACGGCGGAGTCACCTAGTGCAG”, the binding signal was 3710 fluorescence intensity (a.u.).

As to “TTCCCGGTCTCTTATTATCCATATCATAAGTAAATTAGTTCGGAGTCACCTAGTGCAG”, the binding signal was 7670 fluorescence intensity (a.u.).

Turning to “CTCCGTGAGCCCTTCCTCCTCCGCTCCTCTCCTTTCCGCCCGGAGTCACCTAGTGCAG”, the binding signal was 15600 fluorescence intensity (a.u.).

Regarding “GCCTTCCCTTCCTTCCTCTGCCAATGGCCGCGCGTCAGCCCGGAGTCACCTAGTGCAG”, the binding signal is 3390 fluorescence intensity (a.u.).

On to “CCTAGCCCTCCTCCTACTCCTCTGCAATGGTAGATTGCGCCGGAGTCACCTAGTGCAG”, for which the binding signal was 47700 fluorescence intensity (a.u.).

“TTAGCCCTTCCTCTCCTGCTTCCGCCCTTCCATGGCAATGCGGAGTCACCTAGTGCAG”: the binding signal is 46700 fluorescence intensity (a.u.).

In the case of “CTCTCTTCCTCTCTCTCTCCTCCGCGTAGGATTTAGCCTGCGGAGTCACCTAGTGCAG”, the binding signal was 3880 fluorescence intensity (a.u.).

“CGCCGCCTGCCCCTGCGCCTGCAGCCTCTGCGCCTCCTGCCGGAGTCACCTAGTGCAG”: the binding signal is 3560 fluorescence intensity (a.u.).

In the case of “CGACGCGGCGGCGAAAAGTCGGCGAACTGCGGCGAGGTGGCGGAGTCACCTAGTGCAG”, the binding signal is 30100 fluorescence intensity (a.u.).

Take “GAAAGCTAGAAGAGAAATTGACCTGGATTGAGTTTTGTGCCGGAGTCACCTAGTGCAG”: the binding signal is 4170 fluorescence intensity (a.u.).

Take “GAATTAGCTTGATTGACAGAAACAAATGGCTACAACTACACGGAGTCACCTAGTGCAG”: the binding signal is 65500 fluorescence intensity (a.u.).

For the sequence “AAATGGCCTTGCACACCTTGTCATTGAAATTAAGAACAAACGGAGTCACCTAGTGCAG”, the binding signal was 6400 fluorescence intensity (a.u.).

In the case of “AGAAATTGAATTGCTTGCTACAGAGAAGCTAGAAGAGTTTCGGAGTCACCTAGTGCAG”, the binding signal was 64800 fluorescence intensity (a.u.).

Consider “AGTTGATAGGAGTAGCTTGAAGAAGCAGAGACAGCTAGATCGGAGTCACCTAGTGCAG”, for which the binding signal is 37600 fluorescence intensity (a.u.).

For “GAATGAATTGAAACAGACAATGCACACGCTTAGTCCATGACGGAGTCACCTAGTGCAG”, the binding signal was 28800 fluorescence intensity (a.u.).

As for “CGTCAGCCTGCAATCGCTTTCTGGGCCCAATAGTACGGGCCGGAGTCACCTAGTGCAG”, the binding signal is 8490 fluorescence intensity (a.u.).

For “GCTCATAGAGCTACACACTGATGACAAGACATAAGGGAAGCGGAGTCACCTAGTGCAG”, the binding signal is 4350 fluorescence intensity (a.u.).

“GTAGAATTATAAAATATATTGTGTACACAATAGGTTTATGCGGAGTCACCTAGTGCAG”: the binding signal was 3330 fluorescence intensity (a.u.).

Consider “CTCAGTATATATGTTTTGAATTCATTATGACATCTTTACACGGAGTCACCTAGTGCAG”, for which the binding signal is 3360 fluorescence intensity (a.u.).

As to “CGACGCCGCCGAGATCGCCGTCACCCGAATCCTGCGACGCCGGAGTCACCTAGTGCAG”, the binding signal is 3580 fluorescence intensity (a.u.).

Regarding “CTTTTGCTCACATGGCGTGCCACCGTGGCGTGCCCGCATGCGGAGTCACCTAGTGCAG”, the binding signal is 16200 fluorescence intensity (a.u.).
